Results filed as inconclusive are left out. A number with no mark means an inactive call. Calls of active or inactive are those of the source.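 Rule for the calls: active = compounds whose dose-response curve shows a full or clear partial loss of cell viability, called from curve shape rather than a numeric limit; inconclusive = weak partial curves or an effect only at the top dose; inactive = no dose-dependent loss of viability.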
Experiment: Cell Viability - Hek293 (AID 427);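 note: cells exposed to compound for 40 hours at 37 °C before reading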
Details: qHTS
In short: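 AC50 values derive from Hill-modelled concentration-response of ATP-based luminescence, normalized between DMSO-only and 100 uM tamoxifen controls. Cells were exposed in complete culture medium for 40 hr at 37 °C before detection.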
Potency is the fitted concentration of half-maximal effect.

SMILES	Potency
CC(C)N(C)C	> 92 µM
CC(=O)c1cccc([N+](=O)[O-])c1	> 92 µM
CC(=O)OCCC(C)C	> 92 µM
CCN(Cc1ccccc1)c1ccccc1	> 92 µM
Cc1ccc(C#N)cc1	> 92 µM
Cc1ccccc1Br	> 92 µM
O=P(O)(OCc1ccccc1)OCc1ccccc1	> 92 µM
C=CCCC	> 92 µM
CC(C)Nc1ccccc1	> 92 µM
Cc1ccc(Br)cc1	> 92 µM
S=C([S-])NCCNC(=S)[S-].[Zn+2]	> 92 µM
CC(C=O)Cc1ccc(C(C)(C)C)cc1 (stereo unspecified)	> 92 µM
CCCCCCCN	> 92 µM
CC(C)C(C)C	> 92 µM
CC(C)(C)c1ccc(OCC2CO2)cc1 (stereo unspecified)	> 92 µM
Cc1ccc2c(c1[N+](=O)[O-])C(=O)c1ccccc1C2=O	0.351 µM (active)
CCCCCCO	> 92 µM
O=C(O)c1ccccc1Cl	> 92 µM
Nc1cc(Cl)c([N+](=O)[O-])cc1O	> 92 µM
COCCOC(=O)c1ccccc1C(=O)OCCOC	> 92 µM
OCCO	> 92 µM
CCC(C)=O	> 92 µM
Nc1cc(S(=O)(=O)O)ccc1O	> 92 µM
O=CNc1ccccc1	> 92 µM
C=C(C)C(=O)OCC(C)C	> 92 µM
CC(=O)c1ccc([N+](=O)[O-])cc1	> 92 µM
